# Screening results (PubChem)
# DENV2 CPE – inhibitors of DENV2 cytopathic effect. DENV2-infected cells, cytopathic effect rescue, plate reader. CPE inhibition, % at 9.99 µM. hit rate 1.7% among 350,000. AID 651640; in the data active = CPE inhibition above about 20%, passing the limit was not always enough; inconclusive = no clear call, values can overlap the other calls; tested in BHK-21 cells;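 note: 0% = median of neutral control wells and 100% = median of positive control wells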
# ERp5 inh – blocks human ERp5 reductase activity on insulin; inhibition, % at 9.99 µM; hit rate 0.05% among 350,000; ERp5 insulin aggregation, absorbance 650 nm, 90 min; Q15084;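 active = mean replicate inhibition above about 25%, with every replicate also reaching it, limit read from the data, passing the limit was not always enough; inconclusive = only one of those two criteria met; inactive = neither criterion met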
# ERAP1 HTS inh – inhibitors of human ERAP1 aminopeptidase; Q9NZ08; recombinant ERAP1, Leu-AMC fluorescence, 60 min; inhibition, % at 10.7 µM; hit rate 0.15% among 340,000;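 active = mean replicate inhibition of at least 30%, or all replicates individually reaching that 30% level; inactive = mean below 30% and not every replicate reaching it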;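 note: 0% = neutral control wells and 100% = L-leucinethiol positive control wells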
# MLL AF4-AF9 inh – blocks AF4 peptide binding to human AF9; AlphaScreen, biotin-AF4 peptide binding to FLAG-AF9; inhibition, % at 10 µM; hit rate 0.47% among 350,000; AID 651704;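 active = every replicate reaching a set inhibition limit, whatever the replicate mean, cut at about 25% in these data; inconclusive = mean inhibition reaches that limit but some replicates miss it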;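 note: 0% = plate neutral control median and 100% = total signal loss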
# Target sequence (P42568 whole entry, looked up): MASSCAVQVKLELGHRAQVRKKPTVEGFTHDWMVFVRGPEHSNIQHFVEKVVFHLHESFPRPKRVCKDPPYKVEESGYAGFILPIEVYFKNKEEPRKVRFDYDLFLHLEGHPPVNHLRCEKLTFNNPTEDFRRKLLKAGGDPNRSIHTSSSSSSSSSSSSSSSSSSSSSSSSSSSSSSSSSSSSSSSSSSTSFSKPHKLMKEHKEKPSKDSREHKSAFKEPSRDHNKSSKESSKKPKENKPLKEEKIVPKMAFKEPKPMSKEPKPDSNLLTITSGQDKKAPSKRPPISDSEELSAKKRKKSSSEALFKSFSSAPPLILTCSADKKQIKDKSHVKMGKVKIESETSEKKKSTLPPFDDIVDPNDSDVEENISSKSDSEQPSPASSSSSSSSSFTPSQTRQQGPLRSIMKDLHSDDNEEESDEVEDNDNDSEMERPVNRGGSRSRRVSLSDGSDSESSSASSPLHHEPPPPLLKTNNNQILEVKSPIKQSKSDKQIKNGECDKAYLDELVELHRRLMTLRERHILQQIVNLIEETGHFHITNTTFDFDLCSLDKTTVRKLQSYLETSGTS
# PDI turbidity – inhibitors of human protein disulfide isomerase; P07237; PDI insulin aggregation turbidity, A650, 90 min; inhibition, % at 10 µM; hit rate 0.052% among 350,000; AID 588391;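 active = mean inhibition across replicates of 30% or more, whatever share of single replicates reach that level; inconclusive = mean inhibition below 30% while every single replicate reaches 30%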
# Active calls of the source: *; u = inconclusive; x = not tested or not shown; ! = not confirmed by another sample. Hits are enriched below; roughly 1.8% of the tested compounds scored in any of these assays.
SMILES,DENV2 CPE,ERp5 inh,ERAP1 HTS inh,MLL AF4-AF9 inh,PDI turbidity
COc1cccc(C(=O)Nc2ccc3c(c2)C(=O)N(C)C[C@@H](OC)[C@H](C)CN(CC2CC2)[C@H](C)CO3)c1,0,2,-1,1,x
C#CCOCCOCCOCCNc1nc(N2CCN(C(=O)[C@H](CCCCN)n3cc([C@@H](N)CC(C)C)nn3)CC2)nc(N2CCN(C(=O)[C@H](Cc3cc4ccccc4[nH]3)n3cc([C@@H](N)Cc4ccc(O)cc4)nn3)CC2)n1,x,x,x,x,35*
COc1ccc(S(=O)(=O)N(C)C[C@@H]2OCCCC[C@@H](C)Oc3ccc(NC(=O)c4ccccc4)cc3C(=O)N([C@@H](C)CO)C[C@@H]2C)cc1,29*,2,-2,0,x
C[C@@H]1CCCCO[C@H](CN(C)C(=O)Nc2ccc3c(c2)OCO3)[C@H](C)CN([C@H](C)CO)C(=O)c2cc(NC(=O)CCC(F)(F)F)ccc2O1,-2,1,2,5,x
CC(C)NC(=O)Nc1ccc2c(c1)C(=O)N([C@H](C)CO)C[C@@H](C)[C@H](CN(C)Cc1ccc(C(F)(F)F)cc1)OCCCC[C@H](C)O2,2,-2,2,4,x
O=C(C[C@H]1C=C[C@@H](NC(=O)C2CCC2)[C@@H](CO)O1)NCC1CC1,58*,-5,1,-2,x
C[C@H](CO)N1C[C@H](C)[C@H](CN(C)Cc2ccc3c(c2)OCO3)OCCCC[C@H](C)Oc2ccc(NC(=O)NC3CCCCC3)cc2C1=O,26*,-4,4,5,x
CO[C@@H]1CN(C)C(=O)c2cc(NC(=O)C3CC3)ccc2OC[C@H](C)N(CC2CCOCC2)C[C@@H]1C,2,1,2,-9,x
CC(C)(O)C#Cc1ccc([C@H]2[C@H](CO)N3CCCCN(C(=O)c4ccc(F)cc4)C[C@@H]23)cc1,21*,-5,1,1,x
CCOC(=O)C(NC(=O)Nc1ccc(Cl)cn1)(Oc1ccc(F)cc1)C(F)(F)F (configuration not stated),78*,-5,-1,-8,-1
COc1ccc(NC(=O)CN2CCOCC2)cc1S(=O)(=O)N1CCCCC1,2,5,-1,1,16
COc1ccccc1-c1ccc([C@@H]2[C@@H](CO)N(C(=O)C3CC3)C23CN(C(C)=O)C3)cc1,79*,-1,-1,-1,x
CS(=O)(=O)N1CCCCN2[C@@H](CO)[C@@H](c3ccc(C4=CCCC4)cc3)[C@@H]2C1,29*,6,2,-2,x
Cn1c(=N)n(CC(=O)c2ccc(Br)cc2)c2ccccc21,66*,-4,-5,x,-1
Cc1cccc(NC(=O)c2nc[nH]c2C(=O)NCCCNC(=O)c2[nH]cnc2C(=O)Nc2cccc(C)c2)c1,45*,17,-4,-1,8
O=C(C[C@@H]1CC[C@H]2[C@@H](COC[C@H](O)CN2C(=O)Nc2ccc(F)cc2)O1)NC1Cc2ccccc2C1,25*,-3,0,-1,x
O=C(CCNC(=O)OCC1c2ccccc2-c2ccccc21)NOCc1ccccc1,29*,-5,-1,0,-6
COc1ccccc1N1CCN(C2CCCN(Cc3c(F)cccc3F)C2)CC1 (configuration not stated),-7,2,-2,2,-1
O=C(N[C@@H]1CC[C@H](CC(=O)N2CCN(c3ccccc3)CC2)O[C@H]1CO)c1ccccc1,u,-2,-5,2,x
CC(C)C#Cc1cnc2c(c1)C(=O)N([C@H](C)CO)C[C@H](C)[C@H](CN(C)C(=O)Cc1ccccn1)O2,11,2,6,-13,x
C[C@@H]1O[C@@H](O[C@H]2[C@H](O)[C@@H](O)[C@H](Oc3c(-c4ccc(O)c(O)c4)oc4cc(O)cc(O)c4c3=O)O[C@@H]2CO)[C@H](O)[C@H](O)[C@H]1O,-7,-7,1,-1,67*
Cc1ccc(S(=O)(=O)N(C)C[C@@H]2Oc3ccc(NC(=O)NC4CCCCC4)cc3C(=O)N([C@H](C)CO)C[C@@H]2C)cc1,28*,1,2,0,x
COc1ccc(C#Cc2ccc3c(c2)[C@H]2[C@H](CCN2C(=O)C2CC2)[C@@H](CO)N3)cc1,17,-2,5,1,x
O=C(CSc1ccc2nnc(-c3ccccn3)n2n1)Nc1ccccc1,71*,-1,1,0,1
C[C@H]1CCCCO[C@H](CN(C)S(=O)(=O)c2ccccc2)[C@@H](C)CN([C@@H](C)CO)C(=O)c2cc(NC(=O)CCCN(C)C)ccc2O1,41*,1,-1,5,x
SMILES,DENV2 CPE,ERp5 inh,ERAP1 HTS inh,MLL AF4-AF9 inh,PDI turbidity
O=C(C[C@@H]1C[C@@H]2c3cc(NC(=O)Nc4ccccc4)ccc3O[C@@H]2[C@H](CO)O1)NCc1ccncc1,-4,9,2,-2,x
COc1ccc(NC(=O)CN2CCc3ccccc3C2)cc1S(=O)(=O)N1CCOCC1,51*,0,0,0,-2
Cc1cccc(-c2ccc([C@H]3[C@@H](CO)N4CCCCN(C(=O)c5cccnc5)C[C@@H]34)cc2)c1,32*,0,0,-2,x
COc1cccc(-c2cnc3c(NC=O)cc(-c4ccncc4)cn23)c1,65*,0,0,-8,-8
C[C@@H]1CN([C@@H](C)CO)C(=O)Cc2cc(NC(=O)Cc3ccccc3)ccc2O[C@H]1CN(C)Cc1ccc(Cl)c(Cl)c1,26*,-5,2,4,x
CCNC(=O)C[C@H]1C=C[C@H](NC(=O)C2CCOCC2)[C@@H](CO)O1,6,1,-1,3,x
C[C@@H]1CN([C@@H](C)CO)S(=O)(=O)c2ccc(C#CC3CC3)cc2O[C@H]1CN(C)C,13,2,-4,-5,x
C[C@H]1CN([C@@H](C)CO)C(=O)c2cc(NC(=O)CCC(F)(F)F)ccc2O[C@@H]1CN(C)S(=O)(=O)c1ccc(Cl)cc1,-4,-1,1,-3,x
CCN1CCN(C(=O)/C=C/c2ccc3c(c2)OCO3)CC1,11,-1,2,-1,8
CCN1[C@H](C(=O)NCCCN(C)C)[C@@H](CO)[C@@H]2Cn3c(ccc(-c4cccc(F)c4)c3=O)[C@@H]21,80*,2,-1,0,x
COc1ccc2c(c1)OC[C@H]1[C@H]2N2C(=O)c3cc(OC)ccc3NC(=O)[C@@]2(C)[C@H]1c1ccccc1,47*,-2,2,x,-5
CC(=O)N[C@@H]1CC[C@H](CCNC(=O)C2CCCC2)O[C@@H]1CO,7,6,-2,2,x
CCCC(=O)Nc1ccc2c(c1)C(=O)N(C)C[C@H](OC)[C@@H](C)CN(Cc1ccc(-c3ccccn3)cc1)[C@H](C)CO2,36*,15,1,0,x
